Assay results published in PubChem BioAssay (Tox21).
Unmarked numbers belong to inactive results. Results filed as inconclusive are left out. A call without a number means that no potency is given here. Active and inactive are the calls of the source. Unless noted, the call rests on the fitted dose curve; in most records, active means well fitted curve in the direction sought with a large enough effect in the repeat runs; inconclusive means weak or mixed curves; inactive means no such curve, though single readings can be large; an effect the other way counts as inactive or inconclusive.

Assay: qHTS assay to identify small molecule agonists of the sonic hedgehog signaling (Shh) pathway - cell viability counter screen (AID 1259366); further: nearly all actives have a fitted effect of over 50% in size; further: potency means the concentration at half of the fitted maximal effect
Conditions: NIH/3T3 Gli1-Luc viability, CellTiter-Fluor, 24 h; series mostly up to 92.4 µM
Outline: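 In quantitative high-throughput format, 3T3 Gli1-Luc cells were exposed to compounds for 24hr and multiplexed for viability using CellTiter-Fluor, incubated 1hr at 37C before the fluorescence read.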

Row | SMILES | Potency | viability change, negative = cytotoxic
1 | O=C(NCc1cccnc1)Nc1ccc([N+](=O)[O-])cc1 | inactive | –
2 | CC[C@H]1C[C@H]2[C@@H]3CCC4=CC(=O)CC[C@@H]4[C@H]3CC[C@]2(C)[C@H]1O | inactive | –
3 | O=C(CBr)Nc1ccc(Cl)cc1C(=O)c1ccccc1F | inactive | –
4 | ClCC(Br)CBr (stereo not drawn) | inactive | –
5 | COc1c(C(C)(C)C)cc([N+](=O)[O-])c(C)c1[N+](=O)[O-] | inactive | –
6 | c1ccoc1 | inactive | –
7 | CCCC(=O)Cl | inactive | –
8 | Nc1nc(=S)[nH][nH]1 | inactive | –
9 | Brc1ccc(Oc2ccccc2)cc1 | inactive | –
10 | O=[N+]([O-])c1ccc(F)c([N+](=O)[O-])c1 | 24.6 µM (active) | –
11 | CCOP(=O)(OCC)O/C(=C/Cl)c1ccc(Cl)cc1Cl | inactive | –
12 | CCOP(=S)(OCC)SCSCC | inactive | –
13 | ClC=C(Cl)Cl | inactive | –
14 | COC(N)=O | inactive | –
15 | CCC(Cl)CCl (stereo not drawn) | inactive | –
16 | CCCN(CCCl)c1c([N+](=O)[O-])cc(C(F)(F)F)cc1[N+](=O)[O-] | inactive | –
17 | Cn1cc[n+](C)c1 (tested in a mixture with another compound) | inactive | –

Row | SMILES | Potency | viability change, negative = cytotoxic
18 | C=CC(C)=O | inactive | –
19 | O=C(NC(=O)c1c(F)cccc1F)Nc1ccc(OC(F)(F)C(F)OC(F)(F)F)c(Cl)c1 (stereo not drawn) | inactive | –
20 | COc1cc(Cl)c(OC)cc1Cl | inactive | –
21 | Clc1ccc(C(OCCN2CCCCC2)c2ccccc2)cc1 (stereo not drawn) | inactive | –
22 | CCOP(=S)(Oc1ccc([N+](=O)[O-])cc1)c1ccccc1 (stereo not drawn) | inactive | –
23 | CC(=O)[C@H]1CC[C@H]2[C@@H]3CC[C@H]4C[C@](C)(O)CC[C@]4(C)[C@H]3CC[C@]12C | inactive | –
24 | CCBr | inactive | –
25 | COc1nn(CSP(=S)(OC)OC)c(=O)s1 | inactive | –
26 | CN(N=O)c1ccc([N+](=O)[O-])cc1 | inactive | –
27 | O=C(O)COc1ccc(Cl)cc1 | inactive | –
28 | CN1C(=O)C(O)N=C(c2ccccc2)c2cc(Cl)ccc21 (stereo not drawn) | inactive | –
29 | CO[C@@H]1[C@H](OC(=O)NC(=O)CCl)CC[C@]2(CO2)[C@H]1[C@@]1(C)O[C@@H]1CC=C(C)C | – | -8.47% [at 19 µM]
30 | CCCCNP(N)(N)=S | inactive | –
31 | OCCCBr | inactive | –
32 | Cl/C=C\C[N+]12CN3CN(CN(C3)C1)C2 | inactive | –
33 | CCOP(=S)(OCC)Oc1cc(Cl)c(Br)cc1Cl | inactive | –

Assay: qHTS assay to identify small molecule antagonists of the sonic hedgehog signaling (Shh) pathway - cell viability counter screen (AID 1259367); further: nearly all actives have a fitted effect of over 55% in size; further: potency means the concentration at half of the fitted maximal effect
Conditions: NIH/3T3 Gli1-Luc viability, CellTiter-Fluor, 24 h; series mostly up to 92.4 µM
Outline: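 NIH/3T3-derived Gli1-Luc reporter cells (2,000 per well) rested 4 hr at 37 C, then received DMSO compounds plus conditioned medium. After 23 hr of treatment, CellTiter-Fluor was added for 1 hr at 37C and fluorescence read.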

Row | SMILES | Potency | viability change, negative = cytotoxic
34 | O=C(NCc1cccnc1)Nc1ccc([N+](=O)[O-])cc1 | inactive | –
35 | CC[C@H]1C[C@H]2[C@@H]3CCC4=CC(=O)CC[C@@H]4[C@H]3CC[C@]2(C)[C@H]1O | inactive | –
36 | O=C(CBr)Nc1ccc(Cl)cc1C(=O)c1ccccc1F | inactive | –
37 | ClCC(Br)CBr (stereo not drawn) | inactive | –
38 | COc1c(C(C)(C)C)cc([N+](=O)[O-])c(C)c1[N+](=O)[O-] | inactive | –
39 | c1ccoc1 | inactive | –
40 | CCCC(=O)Cl | inactive | –
41 | Nc1nc(=S)[nH][nH]1 | inactive | –
42 | Brc1ccc(Oc2ccccc2)cc1 | inactive | –
43 | O=C1NCN(c2ccccc2)C12CCN(CCCOc1ccc(F)cc1)CC2 | inactive | –
44 | CCOP(=O)(OCC)O/C(=C/Cl)c1ccc(Cl)cc1Cl | inactive | –
45 | CCOP(=S)(OCC)SCSCC | inactive | –
46 | ClC=C(Cl)Cl | inactive | –
47 | COC(N)=O | inactive | –
48 | CCC(Cl)CCl (stereo not drawn) | inactive | –
49 | CCCN(CCCl)c1c([N+](=O)[O-])cc(C(F)(F)F)cc1[N+](=O)[O-] | inactive | –
50 | Cn1cc[n+](C)c1 (tested in a mixture with another compound) | inactive | –

Row | SMILES | Potency | viability change, negative = cytotoxic
51 | C=CC(C)=O | inactive | –
52 | O=C(NC(=O)c1c(F)cccc1F)Nc1ccc(OC(F)(F)C(F)OC(F)(F)F)c(Cl)c1 (stereo not drawn) | inactive | –
53 | COc1cc(Cl)c(OC)cc1Cl | inactive | –
54 | COCCOCCO | 61.1 µM (active) | –
55 | Clc1ccc(C(OCCN2CCCCC2)c2ccccc2)cc1 (stereo not drawn) | inactive | –
56 | CCOP(=S)(Oc1ccc([N+](=O)[O-])cc1)c1ccccc1 (stereo not drawn) | inactive | –
57 | CC(=O)[C@H]1CC[C@H]2[C@@H]3CC[C@H]4C[C@](C)(O)CC[C@]4(C)[C@H]3CC[C@]12C | inactive | –
58 | CCBr | inactive | –
59 | COc1nn(CSP(=S)(OC)OC)c(=O)s1 | inactive | –
60 | CN(N=O)c1ccc([N+](=O)[O-])cc1 | inactive | –
61 | O=C(O)COc1ccc(Cl)cc1 | inactive | –
62 | CN1C(=O)C(O)N=C(c2ccccc2)c2cc(Cl)ccc21 (stereo not drawn) | inactive | –
63 | CO[C@@H]1[C@H](OC(=O)NC(=O)CCl)CC[C@]2(CO2)[C@H]1[C@@]1(C)O[C@@H]1CC=C(C)C | – | -7.4% [at 19 µM]
64 | CCCCNP(N)(N)=S | inactive | –
65 | OCCCBr | inactive | –
66 | Cl/C=C\C[N+]12CN3CN(CN(C3)C1)C2 | inactive | –
67 | CCOP(=S)(OCC)Oc1cc(Cl)c(Br)cc1Cl | inactive | –

Assay: qHTS assay to identify small molecule agonists of the sonic hedgehog signaling (Shh) pathway (AID 1259368; calls by dose curve;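 further: NIH/3T3-derived 3T3Gli1-Luc cells carrying a stable Gli1-driven firefly luciferase reporter; nearly all actives have a fitted effect of over 15% in size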)
Conditions: NIH/3T3 Gli1-Luc reporter, luciferase, 24 h; series mostly up to 92.4 µM
Outline: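 3T3Gli1-Luc (NIH/3T3 clone, stable Gli1-Luc); 4 hr pre-incubation, then cpd in DMSO 24 hr, 37 C/5% CO2; luciferase reagent 30 min RT; luminescence.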

Row | SMILES | Potency | activity change
68 | O=C(NCc1cccnc1)Nc1ccc([N+](=O)[O-])cc1 | inactive | –
69 | CC[C@H]1C[C@H]2[C@@H]3CCC4=CC(=O)CC[C@@H]4[C@H]3CC[C@]2(C)[C@H]1O | inactive | –
70 | O=C(CBr)Nc1ccc(Cl)cc1C(=O)c1ccccc1F | inactive | –
71 | ClCC(Br)CBr (stereo not drawn) | inactive | –
72 | COc1c(C(C)(C)C)cc([N+](=O)[O-])c(C)c1[N+](=O)[O-] | inactive | –
73 | c1ccoc1 | inactive | –
74 | CCCC(=O)Cl | inactive | –
75 | Nc1nc(=S)[nH][nH]1 | inactive | –
76 | Brc1ccc(Oc2ccccc2)cc1 | inactive | –
77 | O=C1NCN(c2ccccc2)C12CCN(CCCOc1ccc(F)cc1)CC2 | inactive | –
78 | O=[N+]([O-])c1ccc(F)c([N+](=O)[O-])c1 | inactive | –
79 | CCOP(=O)(OCC)O/C(=C/Cl)c1ccc(Cl)cc1Cl | inactive | –
80 | CCOP(=S)(OCC)SCSCC | inactive | –
81 | ClC=C(Cl)Cl | inactive | –
82 | COC(N)=O | inactive | –
83 | CCC(Cl)CCl (stereo not drawn) | inactive | –

Row | SMILES | Potency | activity change
84 | CCCN(CCCl)c1c([N+](=O)[O-])cc(C(F)(F)F)cc1[N+](=O)[O-] | inactive | –
85 | Cn1cc[n+](C)c1 (tested in a mixture with another compound) | inactive | –
86 | C=CC(C)=O | inactive | –
87 | O=C(NC(=O)c1c(F)cccc1F)Nc1ccc(OC(F)(F)C(F)OC(F)(F)F)c(Cl)c1 (stereo not drawn) | inactive | –
88 | COc1cc(Cl)c(OC)cc1Cl | inactive | –
89 | CCOP(=S)(Oc1ccc([N+](=O)[O-])cc1)c1ccccc1 (stereo not drawn) | inactive | –
90 | CCBr | inactive | –
91 | COc1nn(CSP(=S)(OC)OC)c(=O)s1 | inactive | –
92 | CN(N=O)c1ccc([N+](=O)[O-])cc1 | inactive | –
93 | O=C(O)COc1ccc(Cl)cc1 | inactive | –
94 | CO[C@@H]1[C@H](OC(=O)NC(=O)CCl)CC[C@]2(CO2)[C@H]1[C@@]1(C)O[C@@H]1CC=C(C)C | – | -3.77% [at 18.9 µM, hits give high values]
95 | CCCCNP(N)(N)=S | inactive | –
96 | OCCCBr | inactive | –
97 | Cl/C=C\C[N+]12CN3CN(CN(C3)C1)C2 | inactive | –
98 | CCOP(=S)(OCC)Oc1cc(Cl)c(Br)cc1Cl | inactive | –
